Experimental findings from PubChem BioAssay (Tox21) are described below.

Values without a mark were called inactive. Records with an inconclusive call do not appear. Where a call stands in place of a potency, no number is given. Active and inactive are the calls of the source. Calls come from the whole dose curve.

Sequence of Acetylcholinesterase (Homo sapiens) (P22303 whole entry, looked up): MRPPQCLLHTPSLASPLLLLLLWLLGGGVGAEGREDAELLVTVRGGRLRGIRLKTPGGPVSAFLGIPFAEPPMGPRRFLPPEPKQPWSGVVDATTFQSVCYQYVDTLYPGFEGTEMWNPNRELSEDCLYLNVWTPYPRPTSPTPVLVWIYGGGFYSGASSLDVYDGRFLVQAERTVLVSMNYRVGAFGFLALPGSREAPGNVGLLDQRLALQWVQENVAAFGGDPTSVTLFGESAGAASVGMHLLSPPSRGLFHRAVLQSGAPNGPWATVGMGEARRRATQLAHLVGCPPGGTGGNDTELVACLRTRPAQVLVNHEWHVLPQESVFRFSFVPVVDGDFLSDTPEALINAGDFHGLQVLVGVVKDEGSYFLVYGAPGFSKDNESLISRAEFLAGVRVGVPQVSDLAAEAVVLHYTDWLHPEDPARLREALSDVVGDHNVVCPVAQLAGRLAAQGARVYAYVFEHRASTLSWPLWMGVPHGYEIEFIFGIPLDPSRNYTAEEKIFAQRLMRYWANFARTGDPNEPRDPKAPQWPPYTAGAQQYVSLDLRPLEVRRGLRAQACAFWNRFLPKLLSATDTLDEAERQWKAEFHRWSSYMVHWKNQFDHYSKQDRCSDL

For the first assay, the target named is Acetylcholinesterase (Homo sapiens) (UniProt P22303). The assay can be described thus: Acetylcholinesterase (AChE) small molecule antagonists: enzyme-based qHTS assay (AID 1347397). Note: nearly all actives have a fitted effect of over 55% in size. Particulars: Potency: AChE enzyme activity inhibition; outcome: AChE enzyme activity inhibition; series mostly up to 115 µM. In short, it runs like this:
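Colorimetric DTNB read-out of thiocholine released from acetylthiocholine by recombinant human AChE (50 mU/mL as dispensed). Compounds were preincubated 30 min at RT before substrate/DTNB addition, with a 10 min RT reaction.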
Background: qHTS replaces the single test concentration by a dilution series.
As to `CC(C)(CC(=O)O)C(=O)O`, the Potency result was “inactive”.

`O=C1CCCc2ccccc21`: the Potency result is “inactive”.

As to `CCCCOC(=O)c1ccccc1C(=O)OCC(CC)CCCC` (stereo not given), the Potency result is “inactive”.

For `O=Cc1ccccc1S(=O)(=O)O`, the Potency entry was “inactive”.

Take `Oc1ccc(O)cc1`: the Potency entry is “inactive”.

Turning to `CC(C)Cn1cnc2c1c(=O)n(C)c(=O)n2C`, the Potency result was “inactive”.

For the compound `OC(Cn1cncn1)(Cn1cncn1)c1ccc(F)cc1F`, the Potency result was “inactive”.

Regarding `O=c1cc(-c2ccc(O)cc2)oc2cc(O)cc(O)c12`, the Potency result is “inactive”.

`O=C(Nc1cccc(C(F)(F)F)c1)c1cc(Br)cc(Br)c1O`: the Potency entry is “inactive”.

With `COc1ccc(OC)cc1`, the Potency entry is “inactive”.

On to `CC(=O)Oc1ccc(C(=C2CCCCC2)c2ccc(OC(C)=O)cc2)cc1`, for which the Potency entry was “inactive”.

Take `O=C(Cl)c1ccc(F)c(Cl)c1`: the Potency result was “inactive”.

`CN(C)CCOC(=O)C(c1ccccc1)C1(O)CCCC1` (stereo not given): the Potency result was “inactive”.

As for `CCOC(=O)COc1ccc(C)cc1`, the Potency result is “inactive”.

As to `O=c1ccc2ccccc2o1`, the Potency entry was “inactive”.

Consider `CCOC(OCC)OCC`, for which the Potency result was “inactive”.

As for `C/C=C1/CC2C=CC1C2` (stereo not given), the Potency result was “inactive”.

As for `Fc1ccccc1`, the Potency entry is “inactive”.

On to `C=C(C)C(=O)OCCN(CC)CC`, for which the Potency result is “inactive”.

For the compound `CCCCC(CC)COS(=O)(=O)O` (stereo not given), the Potency result was “inactive”.

Take `O=c1[nH]c2ccccc2c(=O)n1CCCl`: the Potency entry was “inactive”.

With `CC(=O)SCc1ccco1`, the Potency result was “inactive”.

Turning to `Cc1ccc(C(=O)Oc2ccc(C(O)CNC(C)(C)C)cc2OC(=O)c2ccc(C)cc2)cc1` (stereo not given), the Potency result was “inactive”.

With `Nc1cc(S(=O)(=O)O)cc2cc(S(=O)(=O)O)cc(O)c12`, the Potency entry was “inactive”.

As to `CC(C)Cc1nccs1`, the Potency result was “inactive”.

On to `CCCCCC(N)=O`, for which the Potency result is “inactive”.

For `c1cc(CCCc2ccncc2)ccn1`, the Potency result is “inactive”.

As for `O=C1NC2NC(=O)NC2N1` (stereo not given), the Potency entry is “inactive”.

Turning to `CC(C)OCC1CO1` (stereo not given), the Potency result is “inactive”.

`Nc1ccc2c(c1)CN1C(=O)c3ccccc3C1=N2`: the activity change, negative = inhibition is 1.39% [at 23.6 µM].

Turning to `CCN1C=CN(C)C1C` (stereo not given), the Potency result is “inactive”.

Regarding `C=C/C(C)=C/C/C=C(\C)CCC=C(C)C`, the Potency result is “inactive”.

As for `COc1ccc(Cc2cnc(N)nc2N)cc1OC`, the Potency result was “inactive”.

As to `OCCCCCO`, the Potency entry is “inactive”.

As to `C=C[C@@H](C)CCC=C(C)C`, the Potency result was “inactive”.

On to `C/C=C/C=N/NC(=O)c1ccncc1`, for which the Potency result was “inactive”.

In the case of `C/C=C(\C)C(=O)OC/C=C(\C)CCC=C(C)C`, the Potency result is “inactive”.

With `CC(C)[C@@H]1CC[C@@H](C)C[C@H]1O`, the Potency entry was “inactive”.

As for `Cc1nc2ccc(CN(C)c3ccc(C(=O)N[C@@H](CCC(=O)O)C(=O)O)s3)cc2c(=O)[nH]1`, the Potency result is “inactive”.

In the case of `C[N+](C)(C)CC[N+]1(C)Cc2c(Cl)c(Cl)c(Cl)c(Cl)c2C1`, the Potency result is “inactive”.

The target is the same in another assay. As to the kind of experiment: Acetylcholinesterase (AChE) small molecule antagonists: fluorescence cell-based qHTS assay (AID 1347398). Note: nearly all actives have a fitted effect of over 50% in size. Particulars: SH-SY5Y cells; Potency: AChE activity; outcome: AChE activity; series mostly up to 115 µM. In outline:
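SH-SY5Y, 2,000 cells/well, attached overnight; cmpd 30 min 37 C; acetylthiocholine/Thiolite Green cocktail 40 min RT; fluorescence Ex/Em 490/520 nm.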
Regarding `CC(C)(CC(=O)O)C(=O)O`, the Potency result was “inactive”.

For the compound `O=C1CCCc2ccccc21`, the Potency result is “inactive”.

As for `CCCCOC(=O)c1ccccc1C(=O)OCC(CC)CCCC` (stereo not given), the Potency result was “inactive”.

Consider `O=Cc1ccccc1S(=O)(=O)O`, for which the Potency result was “inactive”.

On to `Oc1ccc(O)cc1`, for which the Potency entry was “inactive”.

As to `CC(C)Cn1cnc2c1c(=O)n(C)c(=O)n2C`, the Potency entry is “inactive”.

Regarding `OC(Cn1cncn1)(Cn1cncn1)c1ccc(F)cc1F`, the Potency entry is “inactive”.

As for `O=c1cc(-c2ccc(O)cc2)oc2cc(O)cc(O)c12`, the Potency entry was “inactive”.

Take `O=C(Nc1cccc(C(F)(F)F)c1)c1cc(Br)cc(Br)c1O`: the Potency result is “inactive”.

With `COc1ccc(OC)cc1`, the Potency entry is “inactive”.

Regarding `CC(=O)Oc1ccc(C(=C2CCCCC2)c2ccc(OC(C)=O)cc2)cc1`, the Potency entry was “inactive”.

In the case of `O=C(Cl)c1ccc(F)c(Cl)c1`, the Potency result was “inactive”.

Regarding `CN(C)CCOC(=O)C(c1ccccc1)C1(O)CCCC1` (stereo not given), the Potency entry was “inactive”.

On to `CCOC(=O)COc1ccc(C)cc1`, for which the Potency entry is “inactive”.

As for `O=c1ccc2ccccc2o1`, the Potency result was “inactive”.

Regarding `CCOC(OCC)OCC`, the Potency entry was “inactive”.

Turning to `C/C=C1/CC2C=CC1C2` (stereo not given), the Potency result is “inactive”.

Consider `Fc1ccccc1`, for which the Potency result was “inactive”.

For the compound `C=C(C)C(=O)OCCN(CC)CC`, the Potency entry was “inactive”.

Consider `CCCCC(CC)COS(=O)(=O)O` (stereo not given), for which the Potency entry was “inactive”.

With `O=c1[nH]c2ccccc2c(=O)n1CCCl`, the Potency entry is “inactive”.

In the case of `CC(=O)SCc1ccco1`, the Potency entry was “inactive”.

As to `Cc1ccc(C(=O)Oc2ccc(C(O)CNC(C)(C)C)cc2OC(=O)c2ccc(C)cc2)cc1` (stereo not given), the Potency result was “inactive”.

As to `Nc1cc(S(=O)(=O)O)cc2cc(S(=O)(=O)O)cc(O)c12`, the Potency entry is “inactive”.

For `CC(C)Cc1nccs1`, the Potency entry is “inactive”.

With `CCCCCC(N)=O`, the Potency result was “inactive”.

Consider `c1cc(CCCc2ccncc2)ccn1`, for which the Potency result was “inactive”.

With `O=C1NC2NC(=O)NC2N1` (stereo not given), the Potency entry is “inactive”.

On to `CC(C)OCC1CO1` (stereo not given), for which the Potency result was “inactive”.

On to `Nc1ccc2c(c1)CN1C(=O)c3ccccc3C1=N2`, for which the activity change, negative = inhibition was -15.4% [at 23.8 µM].

For `CCN1C=CN(C)C1C` (stereo not given), the Potency entry is “inactive”.

With `C=C/C(C)=C/C/C=C(\C)CCC=C(C)C`, the Potency result was “inactive”.

Take `COc1ccc(Cc2cnc(N)nc2N)cc1OC`: the Potency result is “inactive”.

As to `OCCCCCO`, the Potency result is “inactive”.

Take `C=C[C@@H](C)CCC=C(C)C`: the Potency entry is “inactive”.

Consider `C/C=C/C=N/NC(=O)c1ccncc1`, for which the Potency entry is “inactive”.

Turning to `C/C=C(\C)C(=O)OC/C=C(\C)CCC=C(C)C`, the Potency result was “inactive”.

`CC(C)[C@@H]1CC[C@@H](C)C[C@H]1O`: the Potency entry is “inactive”.

As to `Cc1nc2ccc(CN(C)c3ccc(C(=O)N[C@@H](CCC(=O)O)C(=O)O)s3)cc2c(=O)[nH]1`, the Potency entry is “inactive”.

Regarding `C[N+](C)(C)CC[N+]1(C)Cc2c(Cl)c(Cl)c(Cl)c(Cl)c2C1`, the Potency entry was “inactive”.

For the next assay the target is unchanged. As to the kind of experiment: Acetylcholinesterase (AChE) small molecule antagonists: enzyme-based qHTS assay with human liver microsomes (AID 1347399). Note: nearly all actives have a fitted effect of over 60% in size. Particulars: Potency: qHTS inhibition; outcome: qHTS inhibition; series mostly up to 115 µM. In short, it runs like this:
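Recombinant human AChE (50 mU/mL in the enzyme mix) and human liver microsomes (0.25 mg/mL final) were preincubated with compound and NADPH (0.25 mg/mL final) for 30 min at 37 C. Acetylthiocholine/DTNB was then added; thiocholine was read colorimetrically after 10 min at room temperature.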
On to `CC(C)(CC(=O)O)C(=O)O`, for which the Potency entry is “inactive”.

On to `O=C1CCCc2ccccc21`, for which the Potency result was “inactive”.

As for `CCCCOC(=O)c1ccccc1C(=O)OCC(CC)CCCC` (stereo not given), the Potency result was “inactive”.

Consider `O=Cc1ccccc1S(=O)(=O)O`, for which the Potency result is “inactive”.

Regarding `Oc1ccc(O)cc1`, the Potency entry is “inactive”.

For `CC(C)Cn1cnc2c1c(=O)n(C)c(=O)n2C`, the Potency result is “inactive”.

Turning to `OC(Cn1cncn1)(Cn1cncn1)c1ccc(F)cc1F`, the Potency entry is “inactive”.

On to `O=c1cc(-c2ccc(O)cc2)oc2cc(O)cc(O)c12`, for which the Potency result is “inactive”.

With `O=C(Nc1cccc(C(F)(F)F)c1)c1cc(Br)cc(Br)c1O`, the Potency result is “inactive”.

Consider `COc1ccc(OC)cc1`, for which the Potency result was “inactive”.

Take `CC(=O)Oc1ccc(C(=C2CCCCC2)c2ccc(OC(C)=O)cc2)cc1`: the Potency entry is “inactive”.

Consider `O=C(Cl)c1ccc(F)c(Cl)c1`, for which the Potency entry was “inactive”.

With `CN(C)CCOC(=O)C(c1ccccc1)C1(O)CCCC1` (stereo not given), the Potency result was “inactive”.

With `CCOC(=O)COc1ccc(C)cc1`, the Potency entry is “inactive”.

Take `O=c1ccc2ccccc2o1`: the Potency entry was “inactive”.

Take `CCOC(OCC)OCC`: the Potency result is “inactive”.

Take `C/C=C1/CC2C=CC1C2` (stereo not given): the Potency entry is “inactive”.

For `Fc1ccccc1`, the Potency result is “inactive”.

In the case of `C=C(C)C(=O)OCCN(CC)CC`, the Potency entry is “inactive”.

As to `CCCCC(CC)COS(=O)(=O)O` (stereo not given), the Potency entry was “inactive”.

Consider `O=c1[nH]c2ccccc2c(=O)n1CCCl`, for which the Potency result was “inactive”.

Regarding `CC(=O)SCc1ccco1`, the Potency result was “inactive”.

For `Cc1ccc(C(=O)Oc2ccc(C(O)CNC(C)(C)C)cc2OC(=O)c2ccc(C)cc2)cc1` (stereo not given), the Potency result was “inactive”.

Take `Nc1cc(S(=O)(=O)O)cc2cc(S(=O)(=O)O)cc(O)c12`: the Potency entry was “inactive”.

`CC(C)Cc1nccs1`: the Potency entry is “inactive”.

In the case of `CCCCCC(N)=O`, the Potency result was “inactive”.

As to `c1cc(CCCc2ccncc2)ccn1`, the Potency result is “inactive”.

For `O=C1NC2NC(=O)NC2N1` (stereo not given), the Potency entry was “inactive”.

Turning to `CC(C)OCC1CO1` (stereo not given), the Potency result is “inactive”.

Turning to `Nc1ccc2c(c1)CN1C(=O)c3ccccc3C1=N2`, the activity change, negative = inhibition is 6.82% [at 23.6 µM].

Turning to `CCN1C=CN(C)C1C` (stereo not given), the Potency result was “inactive”.

Turning to `C=C/C(C)=C/C/C=C(\C)CCC=C(C)C`, the Potency entry was “inactive”.

Turning to `COc1ccc(Cc2cnc(N)nc2N)cc1OC`, the Potency entry is “inactive”.

Regarding `OCCCCCO`, the Potency entry is “inactive”.

Turning to `C=C[C@@H](C)CCC=C(C)C`, the Potency entry is “inactive”.

`C/C=C/C=N/NC(=O)c1ccncc1`: the Potency result is “inactive”.

For the compound `C/C=C(\C)C(=O)OC/C=C(\C)CCC=C(C)C`, the Potency entry was “inactive”.

Take `CC(C)[C@@H]1CC[C@@H](C)C[C@H]1O`: the Potency result is “inactive”.

For `Cc1nc2ccc(CN(C)c3ccc(C(=O)N[C@@H](CCC(=O)O)C(=O)O)s3)cc2c(=O)[nH]1`, the Potency entry was “inactive”.

For `C[N+](C)(C)CC[N+]1(C)Cc2c(Cl)c(Cl)c(Cl)c(Cl)c2C1`, the Potency entry is “inactive”.
